For assay [1], the target named is T1, Methionyl-tRNA synthetase, putative (Leishmania donovani (strain BPK282A1)) (UniProt E9BF75).
T1 sequence (whole entry): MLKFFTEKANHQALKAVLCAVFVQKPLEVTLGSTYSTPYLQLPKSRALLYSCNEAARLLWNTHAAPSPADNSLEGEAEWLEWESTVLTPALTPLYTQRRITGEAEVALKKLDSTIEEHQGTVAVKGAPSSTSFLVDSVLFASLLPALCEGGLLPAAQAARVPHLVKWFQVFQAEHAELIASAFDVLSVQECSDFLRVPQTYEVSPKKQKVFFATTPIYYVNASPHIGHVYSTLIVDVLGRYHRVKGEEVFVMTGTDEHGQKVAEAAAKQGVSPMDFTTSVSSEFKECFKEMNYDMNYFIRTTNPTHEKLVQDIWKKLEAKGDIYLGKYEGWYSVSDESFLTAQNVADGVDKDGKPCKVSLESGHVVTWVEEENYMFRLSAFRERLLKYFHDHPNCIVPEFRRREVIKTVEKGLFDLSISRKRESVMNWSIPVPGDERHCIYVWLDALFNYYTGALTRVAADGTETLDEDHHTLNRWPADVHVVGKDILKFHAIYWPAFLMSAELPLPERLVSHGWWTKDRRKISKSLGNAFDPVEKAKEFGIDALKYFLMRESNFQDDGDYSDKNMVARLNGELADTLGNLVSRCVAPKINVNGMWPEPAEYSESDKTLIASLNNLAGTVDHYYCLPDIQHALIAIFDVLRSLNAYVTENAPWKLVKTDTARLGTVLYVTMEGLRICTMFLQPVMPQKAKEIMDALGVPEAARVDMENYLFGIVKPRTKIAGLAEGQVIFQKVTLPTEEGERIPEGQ
Description: Leishmania donovani Methionine tRNA synthetase (LdMetRS):v7. Dose response assay. Also on record: conc 80 nM, time 150 minutes. The class given is functional.

In assay [2] the target is Protein translocase subunit SecA (Escherichia coli (strain K12)) (UniProt P10408). Description: Assay to Identify E. coli SecA ATPase Inhibitors. It counts as functional. Also on record: scale not given: direction of the effect not stated beside the values. The following applies: 30 µM.
Chain of Protein translocase subunit SecA (Escherichia coli (strain K12)) (P10408 whole entry): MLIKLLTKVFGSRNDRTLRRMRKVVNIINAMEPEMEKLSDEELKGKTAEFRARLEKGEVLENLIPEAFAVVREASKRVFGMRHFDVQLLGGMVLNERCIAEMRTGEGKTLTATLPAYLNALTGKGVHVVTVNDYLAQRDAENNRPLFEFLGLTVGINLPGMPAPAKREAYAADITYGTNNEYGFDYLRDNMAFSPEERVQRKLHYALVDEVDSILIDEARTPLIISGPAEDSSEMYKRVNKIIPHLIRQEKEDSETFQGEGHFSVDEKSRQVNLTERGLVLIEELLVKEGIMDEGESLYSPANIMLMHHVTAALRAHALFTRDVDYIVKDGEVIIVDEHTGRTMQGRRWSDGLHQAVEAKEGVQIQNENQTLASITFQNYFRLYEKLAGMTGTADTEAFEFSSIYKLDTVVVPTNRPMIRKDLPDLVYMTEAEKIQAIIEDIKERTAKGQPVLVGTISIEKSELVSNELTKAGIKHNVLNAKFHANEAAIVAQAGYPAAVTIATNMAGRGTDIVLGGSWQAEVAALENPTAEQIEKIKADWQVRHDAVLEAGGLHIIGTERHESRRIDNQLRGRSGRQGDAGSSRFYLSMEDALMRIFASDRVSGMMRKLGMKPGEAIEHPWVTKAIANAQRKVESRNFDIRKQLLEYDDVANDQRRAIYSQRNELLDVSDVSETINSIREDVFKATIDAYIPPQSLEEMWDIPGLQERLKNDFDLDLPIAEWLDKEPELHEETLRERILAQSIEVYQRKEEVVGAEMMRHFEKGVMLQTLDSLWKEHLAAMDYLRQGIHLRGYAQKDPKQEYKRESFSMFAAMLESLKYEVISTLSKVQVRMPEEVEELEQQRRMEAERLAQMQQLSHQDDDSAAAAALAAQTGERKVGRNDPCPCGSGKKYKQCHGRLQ
The target in assay [3] is T2, Ubiquitin-activating enzyme e1, putative (Leishmania donovani (strain BPK282A1)) (UniProt E9BSI1).
T2 sequence (whole entry): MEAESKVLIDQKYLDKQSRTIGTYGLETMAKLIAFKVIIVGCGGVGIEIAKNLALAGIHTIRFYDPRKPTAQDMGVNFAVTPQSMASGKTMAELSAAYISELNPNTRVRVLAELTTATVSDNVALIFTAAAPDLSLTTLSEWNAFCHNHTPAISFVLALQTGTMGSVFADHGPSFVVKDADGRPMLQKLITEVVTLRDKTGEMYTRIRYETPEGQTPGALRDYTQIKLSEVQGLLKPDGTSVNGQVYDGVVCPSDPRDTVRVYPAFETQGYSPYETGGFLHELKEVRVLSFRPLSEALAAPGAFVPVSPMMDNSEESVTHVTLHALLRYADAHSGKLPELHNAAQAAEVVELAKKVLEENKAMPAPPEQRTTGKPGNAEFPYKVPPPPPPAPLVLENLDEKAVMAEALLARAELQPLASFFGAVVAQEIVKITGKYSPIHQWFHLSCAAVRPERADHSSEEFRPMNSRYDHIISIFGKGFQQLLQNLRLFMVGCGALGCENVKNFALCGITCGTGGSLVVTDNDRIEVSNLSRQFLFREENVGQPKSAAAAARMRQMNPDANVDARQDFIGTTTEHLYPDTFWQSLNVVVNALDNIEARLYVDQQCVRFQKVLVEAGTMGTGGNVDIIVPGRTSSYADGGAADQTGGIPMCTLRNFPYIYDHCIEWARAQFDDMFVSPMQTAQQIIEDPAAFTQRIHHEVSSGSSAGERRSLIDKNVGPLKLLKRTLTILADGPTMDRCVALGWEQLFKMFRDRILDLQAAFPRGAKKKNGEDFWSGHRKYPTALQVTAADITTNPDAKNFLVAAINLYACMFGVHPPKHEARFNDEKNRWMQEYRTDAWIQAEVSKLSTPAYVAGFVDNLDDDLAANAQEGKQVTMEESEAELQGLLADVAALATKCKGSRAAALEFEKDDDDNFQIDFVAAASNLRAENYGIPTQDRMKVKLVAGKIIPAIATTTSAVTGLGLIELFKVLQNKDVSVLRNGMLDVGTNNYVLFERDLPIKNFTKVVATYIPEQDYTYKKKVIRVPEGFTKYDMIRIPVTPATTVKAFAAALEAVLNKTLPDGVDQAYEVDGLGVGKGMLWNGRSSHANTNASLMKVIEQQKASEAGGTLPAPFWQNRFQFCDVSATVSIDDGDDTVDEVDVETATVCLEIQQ
Description: Leishmania donovani Ubiquitin Activating Enzyme (LdE1). The following applies: 30 µM. More on the design: scale not given: direction of the effect not stated beside the values. It counts as functional.

For assay [4], the target named is AMP-activated protein kinase, AMPK (Homo sapiens) (UniProt P54646+O43741+P54619+Q9UGJ0+Q9Y478+Q13131+Q9UGI9). Nature of the assay: AMP-dependent Kinase enzyme assay. An in vitro enzyme assay that detects ADP turnover that is directly proportional to AMPK activity. This uses naive AMPK that is activated during the assay with MK-8722. The class given is functional. More on the design: scale not given: direction of the effect not stated beside the values. The following applies: 30 µM.

Assay [5] deals with Sialic acid-binding Ig-like lectin 9 (Homo sapiens) (UniProt Q9Y336). Nature of the assay: Hs-Siglec9 ALPHAscreen SOP 20170721. The following applies: 10 µM. More on the design: scale not given: direction of the effect not stated beside the values. (In Alpha technology, singlet oxygen from a donor bead excites a nearby acceptor bead.)
Chain of Sialic acid-binding Ig-like lectin 9 (Homo sapiens) (Q9Y336 whole entry): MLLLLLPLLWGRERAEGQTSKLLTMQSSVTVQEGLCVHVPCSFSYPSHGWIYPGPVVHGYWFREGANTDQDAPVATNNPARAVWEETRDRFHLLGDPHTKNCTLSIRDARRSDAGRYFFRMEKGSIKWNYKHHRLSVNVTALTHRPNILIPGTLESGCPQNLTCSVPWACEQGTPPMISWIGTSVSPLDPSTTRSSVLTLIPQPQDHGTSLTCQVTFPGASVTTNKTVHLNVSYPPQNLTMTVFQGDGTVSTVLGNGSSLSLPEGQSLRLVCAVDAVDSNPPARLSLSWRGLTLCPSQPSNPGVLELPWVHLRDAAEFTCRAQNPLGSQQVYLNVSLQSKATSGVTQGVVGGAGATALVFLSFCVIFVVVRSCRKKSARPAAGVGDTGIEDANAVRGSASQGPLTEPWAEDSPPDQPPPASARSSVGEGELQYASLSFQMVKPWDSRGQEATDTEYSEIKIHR
The test system of the next assay is Trypanosoma cruzi. Nature of the assay: Trypanosoma cruzi phosphomannomutase and mannose-1-phosphate guanylyltransferase assay. It counts as functional. Also on record: scale not given: direction of the effect not stated beside the values. The following applies: 10 µM.
Assay [6] has as its target T3, Arginase-2, mitochondrial (Homo sapiens) (UniProt P78540).
T3 sequence (whole entry): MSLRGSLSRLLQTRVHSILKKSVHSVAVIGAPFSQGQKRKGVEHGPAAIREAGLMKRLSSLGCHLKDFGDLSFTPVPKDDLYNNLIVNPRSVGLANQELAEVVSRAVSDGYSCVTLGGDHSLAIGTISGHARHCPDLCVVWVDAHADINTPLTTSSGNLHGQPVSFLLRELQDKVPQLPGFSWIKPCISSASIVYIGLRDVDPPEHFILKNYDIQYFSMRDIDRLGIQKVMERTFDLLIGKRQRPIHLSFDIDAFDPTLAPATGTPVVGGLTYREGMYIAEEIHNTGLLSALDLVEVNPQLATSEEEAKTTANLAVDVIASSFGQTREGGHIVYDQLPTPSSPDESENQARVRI
Description: in vitro enzyme assay to detect the production of urea directly proportional to the activity of Arginase II. It counts as functional. More on the design: scale not given: in the data most compounds retested in dose-response had high values.

Assay [7] deals with T4, Proteasome subunit beta (Trypanosoma cruzi) (UniProt O96673).
T4 sequence (whole entry): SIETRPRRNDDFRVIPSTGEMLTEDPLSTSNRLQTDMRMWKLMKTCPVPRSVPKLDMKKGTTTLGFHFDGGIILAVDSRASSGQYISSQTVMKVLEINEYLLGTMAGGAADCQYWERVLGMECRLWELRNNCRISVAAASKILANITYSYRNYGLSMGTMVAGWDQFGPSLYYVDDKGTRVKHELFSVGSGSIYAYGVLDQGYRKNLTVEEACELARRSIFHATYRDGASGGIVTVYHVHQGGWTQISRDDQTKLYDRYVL
Description: Trypanosoma cruzi proteasome chymotrypsin-like activity (TcProtChymo) assay. The class given is functional. More on the design: scale not given: in the data most compounds retested in dose-response had high values. Particulars: 9.37 µM.

For the next assay, the species on record is Homo sapiens. Nature of the assay: To identify inhibition of the IFN signalling (Jak-Stat) pathway via expression of an eGFP reporter gene under the control of an IFN-stimulated response element (ISRE) containing MxA promoter. The class given is functional. More on the design: scale not given: direction of the effect not stated beside the values. The following applies: 30 µM.

In assay [8] the target is T5, Tyrosyl-tRNA synthetase, putative (Trypanosoma cruzi (strain CL Brener)) (UniProt Q4DSP6).
T5 sequence (whole entry): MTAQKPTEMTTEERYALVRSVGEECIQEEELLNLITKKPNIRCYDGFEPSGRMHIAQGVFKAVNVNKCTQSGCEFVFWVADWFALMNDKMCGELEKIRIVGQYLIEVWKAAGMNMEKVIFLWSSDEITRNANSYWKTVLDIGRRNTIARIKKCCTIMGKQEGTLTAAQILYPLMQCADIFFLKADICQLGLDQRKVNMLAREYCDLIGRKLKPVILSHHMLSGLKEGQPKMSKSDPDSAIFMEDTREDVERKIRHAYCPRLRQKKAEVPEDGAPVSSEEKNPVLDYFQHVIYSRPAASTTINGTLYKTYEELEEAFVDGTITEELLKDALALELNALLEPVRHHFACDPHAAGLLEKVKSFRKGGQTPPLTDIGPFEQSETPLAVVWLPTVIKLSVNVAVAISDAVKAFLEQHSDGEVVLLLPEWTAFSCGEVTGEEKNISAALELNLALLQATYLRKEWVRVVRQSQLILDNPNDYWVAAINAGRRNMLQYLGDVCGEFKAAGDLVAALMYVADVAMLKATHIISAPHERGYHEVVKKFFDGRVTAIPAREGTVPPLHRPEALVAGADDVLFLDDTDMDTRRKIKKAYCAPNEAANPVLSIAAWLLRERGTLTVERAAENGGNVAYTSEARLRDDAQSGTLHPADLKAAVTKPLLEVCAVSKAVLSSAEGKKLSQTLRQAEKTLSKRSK
Description: Trypanosoma cruzi tyrosyl tRNA synthetase (TcYRS) _High Tyrosine SOP. It counts as functional. More on the design: scale not given: in the data most compounds retested in dose-response had high values. The following applies: 30 µM.

Assay [9] has as its target T5, Tyrosyl-tRNA synthetase, putative (Trypanosoma cruzi (strain CL Brener)). Description: Trypanosoma cruzi tyrosyl tRNA synthetase (TcYRS) SOP. The class given is functional. Also on record: scale not given: direction of the effect not stated beside the values. The following applies: 30 µM.
Assay [10] addresses Chromo domain-containing protein 1 (Saccharomyces cerevisiae (strain ATCC 204508 / S288c) (Baker's yeast)) (UniProt P32657). Nature of the assay: ScCHD-1 Enzyme Inhibition Assay. The class given is functional. More on the design: scale not given: in the data most compounds retested in dose-response had high values. Particulars: 30 µM.

The record followed here is ChEMBL document CHEMBL3988442, “University of Dundee, Small-Polar-MMV Screening Library” (2021).

For part of these data: Entries with a potency or affinity are not part of this list. A value given as a limit tells only on which side of the number the result lay.

Chain of Chromo domain-containing protein 1 (Saccharomyces cerevisiae (strain ATCC 204508 / S288c) (Baker's yeast)) (P32657 whole entry, the tested form may be a part): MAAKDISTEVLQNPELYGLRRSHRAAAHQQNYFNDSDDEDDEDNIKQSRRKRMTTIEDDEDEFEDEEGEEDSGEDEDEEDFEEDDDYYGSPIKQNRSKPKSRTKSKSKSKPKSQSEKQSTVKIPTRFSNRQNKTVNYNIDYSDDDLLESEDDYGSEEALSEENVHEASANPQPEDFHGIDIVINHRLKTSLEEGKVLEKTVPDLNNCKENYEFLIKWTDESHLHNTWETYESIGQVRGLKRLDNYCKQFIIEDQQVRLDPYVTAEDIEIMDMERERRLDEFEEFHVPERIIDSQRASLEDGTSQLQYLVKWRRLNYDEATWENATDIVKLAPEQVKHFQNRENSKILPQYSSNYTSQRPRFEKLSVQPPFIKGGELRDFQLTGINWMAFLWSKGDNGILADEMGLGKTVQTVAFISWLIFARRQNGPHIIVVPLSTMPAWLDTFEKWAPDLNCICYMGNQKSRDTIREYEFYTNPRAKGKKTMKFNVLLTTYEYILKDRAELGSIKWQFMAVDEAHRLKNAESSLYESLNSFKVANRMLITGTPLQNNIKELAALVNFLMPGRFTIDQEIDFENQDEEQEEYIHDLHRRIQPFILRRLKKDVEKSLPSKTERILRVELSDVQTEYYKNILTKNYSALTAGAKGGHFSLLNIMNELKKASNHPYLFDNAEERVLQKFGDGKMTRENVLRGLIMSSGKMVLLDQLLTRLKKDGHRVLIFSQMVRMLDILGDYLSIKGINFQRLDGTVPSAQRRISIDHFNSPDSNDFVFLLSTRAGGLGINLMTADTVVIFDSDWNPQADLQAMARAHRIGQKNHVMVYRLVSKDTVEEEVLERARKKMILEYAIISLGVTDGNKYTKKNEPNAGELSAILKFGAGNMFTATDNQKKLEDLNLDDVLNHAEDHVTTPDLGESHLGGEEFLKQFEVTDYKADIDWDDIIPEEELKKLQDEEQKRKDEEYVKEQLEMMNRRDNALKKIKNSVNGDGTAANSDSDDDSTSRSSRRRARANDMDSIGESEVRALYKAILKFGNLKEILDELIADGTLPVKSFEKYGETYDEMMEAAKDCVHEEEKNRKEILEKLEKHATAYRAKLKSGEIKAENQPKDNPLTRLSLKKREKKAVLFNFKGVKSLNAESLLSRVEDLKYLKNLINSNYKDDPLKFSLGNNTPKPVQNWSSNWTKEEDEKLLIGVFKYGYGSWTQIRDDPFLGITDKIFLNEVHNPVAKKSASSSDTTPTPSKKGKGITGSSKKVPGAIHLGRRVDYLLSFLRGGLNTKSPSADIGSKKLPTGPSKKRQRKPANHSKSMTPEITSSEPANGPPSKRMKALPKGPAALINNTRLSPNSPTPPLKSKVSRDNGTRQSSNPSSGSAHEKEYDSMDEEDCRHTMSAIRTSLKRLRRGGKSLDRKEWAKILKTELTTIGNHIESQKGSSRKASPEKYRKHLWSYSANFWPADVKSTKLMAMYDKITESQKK

On to `c1ccc(COC2CCN(c3cncc(-n4cccn4)n3)CC2)cc1`, for which the PXC50 in assay [1] (MAX_EFFECT 8.551068884) and in assay [1] (MAX_EFFECT 14.26056338) was less than 4 in each case. Moreover, the Percent Effect in [2] was -2.59%; in assay [3] it was 5.41%; in assay [4], -5.76%; in assay [5], -7.06%; in the assay with Trypanosoma cruzi it was 4.3%; in [6] (33.3 µM), 2.08%. In addition, the Percent Effect was 19.2% in assay [7]; 14.3% in the assay listed under Homo sapiens; 8.91% in assay [8]; 13.4% in assay [9]; -2.69% in [10].

Regarding `Cc1nnc(NCC2(c3ccccc3)CC2)c(C#N)c1C`, the PXC50 in assay [1] (MAX_EFFECT 6.650831354) and in [1] (MAX_EFFECT 11.79577465) was less than 4 each time. Moreover, the Percent Effect is -6.81% in assay [2]; 0% in assay [3]; -11.8% in [4]; 5.06% in assay [5]; -3.09% in the assay with Trypanosoma cruzi; 1.43% in [6] (33.3 µM). The Percent Effect in assay [7] is 8.1%; in the assay listed under Homo sapiens, 13%; in [8] it was -0.529%; in assay [9] it was 4.88%; in assay [10] it was -4.42%.

Consider `CC1CCCN(CC(=O)N2CCC(c3ncc4c(n3)CCNC4)CC2)C1` (stereo unspecified), for which the PXC50 in assay [1] (MAX_EFFECT 4.401408451) and in assay [1] (MAX_EFFECT 5.700712589) was less than 4 each time. In addition, the Percent Effect in [2] is -3.77%; in [3], 2.67%; in assay [4], 14.5%; in [5], -3.5%; with Trypanosoma cruzi, 0.394%; in assay [6] (33.3 µM) it was -0.699%. Further, the Percent Effect in assay [7] was 5.02%; in the assay filed under Homo sapiens, 3.99%; in assay [8], -1.06%; in assay [9], -3.85%; in [10] it was 2.27%.

Take `COc1c(CNC2CCc3c(Cl)cccc32)c(C)nn1C` (stereo unspecified): the Percent Effect was -3.04% in [2]; 8% in [3]; -13.3% in [4]; 15.4% in [5]; 7.89% with Trypanosoma cruzi; 1.62% in assay [6] (30 µM). Further, the Percent Effect in assay [6] (33.3 µM) stood at 14.1%; in assay [7], 16.2%; in the assay filed under Homo sapiens it was 53.8%; in assay [8], 4.92%; in [9], 16.1%; in assay [10], 108%.
